The whole screen tested about 2,100 compounds, of which about 650 (31%) were called active. Inconclusive results (about 16%) are left out. Calls follow the shape of the dose curve; as a rule, active = well fitted inhibition curve with a large enough effect; inconclusive = small, poorly fitted or top-dose-only effect; inactive = flat fitted curve, though single readings scatter. Some of the results follow. A call without a number means that no potency is given here.
Potency is read from the fitted curve at half-maximal effect.

The nature of the experiment: qHTS for inhibitors of Vif-A3G interactions: Cherry picks. Also: nearly all actives have a fitted effect of over 80% in size. The note with it: HeLa A3G-eYFP + Vif (tagged APOBEC3G with the HIV-1 protein that degrades it), 24 h; Potency: eYFP fluorescence increase; series mostly up to 36.9 µM. The method in brief:
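HeLa cells stably expressing A3G-eYFP and Vif, cultured overnight then exposed to compounds at several concentrations for 24 hours at 37 C, 5% CO2; cellular yellow fluorescence (488 nm ex, 500-530 nm em) imaged on Acumen, MG132 positive control.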
Consider `N#C/C(=C\c1ccc(-c2ccc(C(=O)O)cc2)o1)c1nc2ccccc2[nH]1`, for which the Potency was 4.61 µM (active). For the compound `COc1ccc(NS(=O)(=O)c2cc([N+](=O)[O-])ccc2N/N=C/c2c(C)[nH]c3ccccc23)cc1`, the Potency is 14.6 µM (active). As to `CCN(CC)c1ccc2cc(C(N)=O)c(=N)oc2c1`, the Potency was 23.1 µM (active). For the compound `CCOC(=O)N1CCN(c2c(NCc3ccc(F)cc3)c(=O)c2=O)CC1`, the Potency result is “inactive”. `C=CCN=c1scc(-c2ccc(F)cc2)n1/N=C/c1ccccn1`: the Potency entry was “inactive”. In the case of `N#Cc1c(NC(=O)c2ccc([N+](=O)[O-])o2)sc2c1CCC2`, the Potency entry was “inactive”.

On to `CCCCn1c(N)c(N(CCC(C)C)C(=O)c2ccc([N+](=O)[O-])o2)c(=O)[nH]c1=O`, for which the Potency result was “inactive”. Turning to `CCSc1nnc(-c2sc3nnc(-c4ccccc4)c(-c4ccccc4)c3c2N)o1`, the Potency was 10.3 µM (active). Consider `CN(C)c1ccc(/C=C2\SC(=S)N(Nc3ncc(C(F)(F)F)cc3Cl)C2=O)cc1`, for which the Potency was 3.66 µM (active).

In the case of `O=C(c1ccccc1)c1c2c(cc3sc4ccccc4[n+]13)-c1cccc3cccc-2c13`, the Potency result is “inactive”. Regarding `COC(=O)c1cc(Nc2nc3ccccc3nc2NS(=O)(=O)c2ccc(C)cc2)ccc1Cl`, the Potency entry was “inactive”.

For `Cc1noc(C)c1CSc1nc2ccccc2c(=O)n1-c1ccccc1`, the Potency entry was “inactive”. For `O=C1N/C(=N\N=C\c2ccco2)SC1Cc1ccccc1[N+](=O)[O-]` (stereo not drawn), the Potency result was “inactive”. In the case of `COc1ccc(-c2cnc3c(NC=O)cc(-c4cc(OC)c(OC)c(OC)c4)cn23)cc1OC`, the Potency result is “inactive”. Take `COc1ccc(NC(=O)/C(C#N)=C/C=C/c2ccco2)cc1`: the Potency result was “inactive”. `Cc1noc(C)c1COc1ccc(C(=O)NNC(=O)c2ccccc2)cc1`: the Potency entry is “inactive”. Turning to `COc1cc(Cl)c(C)cc1Nc1nc2ccccc2nc1NS(=O)(=O)c1ccccc1`, the Potency is 16.4 µM (active).

Turning to `CCN(CC)c1ccc(/C=C/c2cccc[n+]2C)c(OC)c1`, the Potency was 17.7 µM (active). Under `Cc1csc(NC(=O)CCC(=O)N(CC(=O)NC2CCCC2)Cc2ccccc2)n1` stands “inactive”; under `O=C1N/C(=C\c2ccccc2)c2ccccc21`, “inactive”.

In the case of `CCOC(=O)Cc1ccc(Nc2nc3cc(-c4sccc4C)sc3c(=O)n2C)cc1`, the Potency result is “inactive”. Take `N#Cc1ccc(/C=C\c2nccc3c2[nH]c2ccccc23)cc1`: the Potency is 14 µM (active).

In the case of `CCOc1ccc(C2CC(c3c(O)c4ccccc4oc3=O)=NN2c2ccccc2)cc1OC` (stereo not drawn), the Potency was 14.6 µM (active). Regarding `CCC(=Nc1ccccc1O)C1=C(O)CC(c2ccccc2)CC1=O` (stereo not drawn), the Potency result is “inactive”. Regarding `COC(=O)CCS(=O)(=O)c1nc(-c2ccccc2)cc(C(F)(F)F)n1`, the Potency entry is “inactive”. Turning to `Cc1cc(C)cc(C(=O)N2CC(=O)Nc3ccccc32)c1`, the Potency result is “inactive”. Under `O=S(=O)(Nc1nc2n(n1)C(c1ccccc1)C=C(c1ccc(Cl)cc1)N2)c1ccccc1` (stereo not drawn) stands 18.4 µM (active); under `COCCNC(=S)NN=C1CCCCCC1`, “inactive”. With `COc1ccccc1-c1cc(C(=O)NN)[nH]n1`, the Potency entry is “inactive”. The entry for `COc1cc(C(=O)Nc2ccc3c(c2)nc(C)n3C)cc(OC)c1OC` is “inactive”; for `CC(NC(=S)Nc1cccc(C(F)(F)F)c1)C(C)(C)C` (stereo not drawn) it is “inactive”.

As to `O=C1CC(c2ccccc2)Cc2[nH]c(=O)c(-c3nc(-c4cccc(Cl)c4)cs3)cc21` (stereo not drawn), the Potency result was “inactive”.

Regarding `COc1ccc(C(=O)NC2CCCc3ccccc32)cc1[N+](=O)[O-]` (stereo not drawn), the Potency entry was “inactive”. Take `O=C(CN1c2cccc3cccc(c23)S1(=O)=O)Nc1ccc(S(=O)(=O)N2CCOCC2)cc1`: the Potency result was “inactive”. On to `CCN(CC)C(=O)c1ccc(/C=C/c2c[nH]c3ccccc23)[n+](C)c1`, for which the Potency was 18.4 µM (active). With `COc1ccccc1/C=N/NC(=O)c1cc2c(OC)c(OC)ccc2[nH]1`, the Potency entry was “inactive”. The entry for `O=C(CCc1ccccc1)Nc1ccc(Cl)cn1` is “inactive”; for `O=c1c[n+]([O-])c2ccccc2n1OCc1c(F)cccc1F` it is “inactive”. Regarding `Cc1ccc(/C=C2/NC(=O)N(Cc3ccccc3)C2=O)s1`, the Potency is 23.1 µM (active). In the case of `CCC(=C/c1sc2ccc3ccccc3c2[n+]1C)/C=C1\Sc2ccc3ccccc3c2N1C`, the Potency entry was “inactive”. On to `COc1ccc(-c2cc(C(=O)N/N=C/c3sccc3C)c3ccccc3n2)c(OC)c1`, for which the Potency result was “inactive”. On to `CN(C)c1ccc(/C=C/c2cc[n+](C)cc2)cc1`, for which the Potency was 15.8 µM (active).

Regarding `COc1cc(/C=C/c2ccnc3ccccc23)ccc1N(C)C`, the Potency was 20.6 µM (active). For `C=CCn1c(SCc2c(C)noc2C)nc2cc(C(=O)O)ccc2c1=O`, the Potency entry is “inactive”. The entry for `CCN(CC)c1ccc2cc(-c3nc4sc5c(c4c(=O)[nH]3)CCC(C(C)(C)C)C5)c(=O)oc2c1` (stereo not drawn) is “inactive”. On to `COc1ccc(/C=N/NC(=O)c2ccccc2Cl)cc1CSc1nc2ccccc2s1`, for which the Potency entry is “inactive”. Take `COc1ccc(NC(=O)/C(C#N)=C\C=C\c2ccco2)cc1`: the Potency entry is “inactive”. On to `CCCN(C(=O)CSc1n[nH]c(-c2ccc(OC)cc2)n1)c1c(N)n(Cc2ccccc2)c(=O)[nH]c1=O`, for which the Potency result is “inactive”. As to `CC1=NOC(=O)/C1=C\c1ccc(-c2ccc(Br)cc2)o1`, the Potency entry is “inactive”. Regarding `O=[N+]([O-])c1cc(O)c2ncccc2c1`, the Potency entry was “inactive”.

Regarding `CC(/C=N/NC(=O)c1cc(-c2ccc3ccccc3c2)n[nH]1)=C\c1ccco1`, the Potency result is “inactive”. For the compound `CCS(=O)(=O)C1=NN2C(=N)/C(=C\c3ccc(SCc4ccco4)o3)C(=O)N=C2S1`, the Potency entry is “inactive”.

For `CCCCCCc1cc2cc(-c3nnc(-c4ccccc4OC)o3)c(=O)oc2cc1O`, the Potency was 3.53 µM (active). Under `CN(C)/C=N/C1=C(C#N)C(c2cccs2)c2ccc3ccccc3c2O1` (stereo not drawn) stands “inactive”. On to `C=C1C(=O)O[C@@H]2[C@H]1[C@@H](OC(=O)/C(C)=C/C)C/C(C)=C\C(=O)/C=C(\C)[C@@H]2O`, for which the Potency entry was “inactive”. As for `Cc1cc(NC(=O)NC(=O)c2ccccc2NC(=O)C(C)N)ccc1Oc1ncc(Br)cn1` (stereo not drawn), the Potency result was “inactive”. Under `CCOC(=O)c1[nH]c(C)c(C(=O)Nc2ccccc2C)c1C` stands “inactive”; under `Cn1cc(/C=C2\SC(=O)N(c3ccccc3)C2=O)c2ccccc21`, 20.6 µM (active). On to `Nc1c(C(=O)c2ccccc2)sc2nsc(SCCN3CCCC3)c12`, for which the Potency was 19.8 µM (active). Turning to `CC1CCCCC1NC(=O)/C(C#N)=C/C=C/c1ccccc1[N+](=O)[O-]` (stereo not drawn), the Potency result is “inactive”. Regarding `C=CCOc1ccc2nc(NC(=O)OC)[nH]c2c1`, the Potency result was “inactive”.

`COc1cc(C(=O)Nc2ccc3ccccc3c2)cc(OC)c1OC`: the Potency result is “inactive”. For `CN(C)c1ccc(/C=C/c2ccnc3c(Cl)ccc(Cl)c23)cc1`, the Potency is 9.2 µM (active). For the compound `Nc1c(C(=O)c2ccc(Cl)cc2)sc2nc3c(cc12)CCC3`, the Potency is 18.4 µM (active). In the case of `COc1ccc(-c2cc(-c3nnc(COC(=O)c4ccncc4)o3)c3ccccc3n2)cc1OC`, the Potency result is “inactive”. With `CC(C)(C)C(=O)c1sc2nc(-c3cccs3)cc(C(F)(F)F)c2c1N`, the Potency is 1.3 µM (active). As for `CCN(C)c1ccc(/C=C/c2ccnc3ccccc23)cc1`, the Potency was 20.6 µM (active). Consider `N#CC(C(=O)NCc1ccccc1)c1nc2ccccc2nc1N1CCCC1` (stereo not drawn), for which the Potency is 18.4 µM (active). With `COc1ccc(C(=O)c2cc([N+](=O)[O-])ccc2N2CCCC2)cc1`, the Potency result was “inactive”. For `O=C(c1ccccn1)C1CCCN(Cc2cn[nH]c2-c2cc3ccccc3o2)C1` (stereo not drawn), the Potency entry is “inactive”. As for `COCCNC(=S)N/N=C(\C)c1ccccc1O`, the Potency entry is “inactive”. The figure for `Cc1cc(C)c2nc(SCC(=O)N3CC(=O)Nc4ccccc43)c(C#N)cc2c1` is 12.5 µM (active); for `O=C(NC1CCCC(C(F)(F)F)C1)c1ccc([N+](=O)[O-])o1` (stereo not drawn) it is “inactive”. For the compound `COc1cc2c(cc1OC)C1=CC(=O)C(=O)N1C(C)(C)C2`, the Potency is 17.7 µM (active). Turning to `O=C(Cn1nc2c(cc1=O)CCCC2)NCc1ccc(Cl)cc1`, the Potency entry is “inactive”.

As for `COc1ccc(CCNC(=O)CC2(CC3=NS(=O)(=O)c4ccccc4N3)CCCC2)cc1OC`, the Potency result was “inactive”.

As to `Cc1ccc(-c2cc(-c3ccco3)c3c(N)c(C(=O)NN)oc3n2)cc1`, the Potency is 20.6 µM (active). Under `Cc1cc(N2CCCC2)ccc1/C=C1\NC(=S)N(C)C1=O` stands 3.66 µM (active). Consider `Cc1ccc(/C=N/NC(=O)CCCOc2ccc(Cl)cc2Cl)cc1`, for which the Potency entry is “inactive”. Take `c1ccc(-c2cccc(-c3ccccn3)n2)nc1`: the Potency result was “inactive”. For the compound `CC1(C(=O)NCc2ccco2)Cc2c(-c3cccc(C(N)=O)c3)ccnc2O1` (stereo not drawn), the Potency entry was “inactive”. Turning to `COc1cc(OC)c(C2Nc3cccc4cccc(c34)N2)c(OC)c1`, the Potency entry is “inactive”. Consider `COc1ccc(NC(=O)C2(C)Cc3c(-c4cccc(NC(C)=O)c4)ccnc3O2)cc1` (stereo not drawn), for which the Potency result was “inactive”. Under `CCCC(=O)NC(c1ccc(OC)cc1)c1ccc2cccnc2c1O` (stereo not drawn) stands “inactive”; under `Cc1ccccc1/C=C\c1nc2ccccc2c(=O)[nH]1`, “inactive”; under `COc1ccc(/C=N/NC(=O)c2cccnc2)cc1COc1ccc(NC(C)=O)cc1`, “inactive”. In the case of `CC(=O)c1cccc(-c2ccnc3c2CC(C(=O)NCC2CC2)O3)c1` (stereo not drawn), the Potency entry is “inactive”.

With `CN(C)c1ccc(/C=N/NC(=O)c2ccccc2Cl)cc1`, the Potency result is “inactive”.

Take `COc1ccc(C)cc1Nc1c2c(nc3ccccc13)CCC2`: the Potency result is “inactive”. The figure for `O=CNc1ccc2c3c(cccc13)-c1ccccc1-2` is 15.8 µM (active); for `Cc1cc(/C=C2\SC(=Nc3ccccc3)NC2=O)c(C)n1-c1ccc(S(N)(=O)=O)cc1` it is “inactive”. For the compound `CC(=O)c1cccc(-c2ccnc3c2CC(C(=O)NCC2CCOCC2)O3)c1` (stereo not drawn), the Potency result is “inactive”.

`COc1ccc2nc3ccccc3nc2c1NC(=O)c1ccc(Cl)cc1Cl`: the Potency was 2.8 µM (active). The figure for `C(=C\c1c[nH]c2ccccc12)/c1nccc2ccccc12` is 14.6 µM (active). As for `Cc1ccc2nc(/C(C#N)=C/c3ccc(-c4cccc(Cl)c4)o3)[nH]c2c1`, the Potency is 6.51 µM (active). The figure for `COc1ccc(/C=c2\s/c(=C/C(=O)c3ccc(C)cc3)[nH]c2=O)c(OC)c1` is 20.6 µM (active).

On to `O=[N+]([O-])c1ccc(N/N=C/c2sc(N3CCOCC3)nc2-c2ccccc2)c(S(=O)(=O)Nc2ccccc2Cl)c1`, for which the Potency is 11.6 µM (active). Turning to `CCOC(=O)c1ccc(NC(=O)CSc2nc(-c3ccc(OC)cc3)cc(C(F)(F)F)c2C#N)cc1`, the Potency is 20.6 µM (active).

These data come from PubChem BioAssay AID651812 (National Center for Advancing Translational Sciences (NCATS), 2012).
